Screening data (PubChem BioAssay)
TDP-43 yeast inh: qHTS of TDP-43 Inhibitors; TDP-43 expressing yeast growth rescue, BacTiter-Glo, 24 h; Potency, µM (highest dose often 46.1 µM), hits mostly activators; 410,000 compounds, 1.8% hits; AID 652104, 2013; also: nearly all actives have a fitted effect of over 50% in size
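Growth rescue of TDP-43-toxic yeast measured as ATP luminescence (BacTiter-Glo). Cells grown to mid-log in raffinose, induced in galactose at OD600=0.02, exposed to compound 24 hr at 30 deg C.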
aSyn rescue: qHTS of alpha-syn Inhibitors. 370,000 compounds, 0.14% hits. Potency, µM (series often up to 46.1 µM), usual class: activators. AID 652106, 2013. Yeast expressing alpha-synuclein, growth rescue, BacTiter-Glo, 24 h; also: nearly all actives have a fitted effect of over 65% in size
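Galactose-induced alpha-syn yeast (OD600=0.02, raffinose-pregrown) + pinned cpd, 24 hr, 30 deg C; growth by BacTiter-Glo luminescence. Growth restoration scores as activation.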
Abeta yeast res: qHTS for compounds that reverse cellular toxicity of Amyloid beta (A-beta) peptide in yeast: Primary Screen; yeast expressing A-beta42, growth rescue, OD600, 48 h; response scale: 0% DMSO, 100% iron-clioquinol control; Potency, µM (doses to about 46.1 µM), hits mostly activators; 410,000 compounds, 0.063% hits; AID 1347071, 2019; also: nearly all actives have a fitted effect of over 55% in size
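Yeast A-beta toxicity model in growth medium with pinned compounds, 48 h at 30 C; growth read as absorbance at 600 nm. Normalized to FeCl3/clioquinol equimolar mix (positive) and DMSO (negative).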
FUS yeast rescue: qHTS for Suppressors of FUS Proteinopathy: Primary screen using FUS-linked yeast assay; AID 1347120, 2019; S. cerevisiae FUS-expressing, growth rescue, OD600, 24 h; Potency, µM (titrated, usually from 76.6 µM), actives largely listed as activators; 390,000 compounds, 0.24% hits; also: nearly all actives have a fitted effect of over 55% in size
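Cultures pregrown in 2.5% raffinose medium are shifted to minimal medium containing 2% galactose to express toxic FUS. Compounds are tested at several concentrations. After 24hr at 30C, growth is quantified at 600 nm absorbance.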
Hits are given with their value; - = inactive; ? = inconclusive; . = no result given; ! = repeats disagree; [ ] = remark or other dose. Hits are enriched below; roughly 2.1% of the tested compounds scored in any of these assays. Calls follow the shape of the dose curve; as a rule, active = well fitted curve in the direction sought with a large enough effect; inconclusive = small, poorly fitted or top-dose-only effect, or another doubt; inactive = no such curve, though single readings can be large; an effect the other way counts as inactive or inconclusive.

SMILES | TDP-43 yeast inh | aSyn rescue | Abeta yeast res | FUS yeast rescue
COC(=O)C1CN(C#N)N(c2ccc(Cl)cc2)C12c1ccccc1-c1ccccc12 (stereo unspecified) | 15.8µM | - | - | -
Cc1nc2cc([N+](=O)[O-])ccc2c(=O)n1-c1ccc(Br)cc1 | - | - | - | -
C=CCn1c(O)c(C(CC)=NCc2cc(OC)cc(OC)c2)c(=O)[nH]c1=O | - | - | - | -
Nc1ccc2c3c(cccc13)-c1ccccc1-2 | 11.2µM | - | - | -
Cc1ccc2nc(N3CCC(C(=O)N4CCC5(CC4)OCCO5)CC3)sc2c1 | - | - | - | -
COc1cccc(N=Cc2c(O)n(Cc3ccco3)c(=O)[nH]c2=O)c1 | - | - | - | -
Cc1cccc(OCCn2cccc2/C=C2/C(=O)NC(=O)N(Cc3ccco3)C2=O)c1 | - | - | - | -
O=C(Nc1ccc(Cl)cc1)Nc1nccs1 | 20µM | - | - | -
Cc1c(C(c2ccc(Br)cc2)c2c(O)c3ccccc3oc2=O)c(=O)n(-c2ccccc2)n1C (stereo unspecified) | 14µM! | - | - | ?
Cc1cccc(OCCn2c(=O)oc3ccc(C)cc32)c1 | 14µM | - | - | -
O=C(CNS(=O)(=O)c1cccs1)N1CCC2(CC1)OCCO2 | - | - | - | -
COC(=O)CC(NC(=S)N1CC2C[C@@H](C1)Cn1c2cccc1=O)C(=O)OC (stereo partly specified) | - | - | - | -
COC(=O)c1ccc(NC2=C(Cl)C(=O)OC2OC(=O)c2ccccc2)cc1 (stereo unspecified) | 22.4µM | - | - | -
COC(=O)C1=C(c2ccc(Cl)c(C(F)(F)F)c2)C[C@@H]2CC[C@H]1N2C(=O)NCc1ccco1 | 22.4µM | - | - | -
CCCCN1C(=O)NC(=O)C2(Cc3c(nc4ccccn4c3=O)N3CCc4ccccc4C32)C1=O (stereo unspecified) | ? | - | - | -
COC(=O)C1=C(c2ccc(F)cc2OCc2ccccc2)C[C@@H]2CC[C@H]1N2C(=O)NCCOc1ccccc1 | - | - | - | ?
CC(=O)N(C1=NCCCS1)c1ccccc1Cl | - | - | ? | -
Nc1ccc2c(c1)Cc1ccccc1-2 | - | - | - | -
CCC(=Nc1ccc(OC)cc1OC)c1c(O)n(C2CCCCC2)c(=O)[nH]c1=O | 15.8µM | - | - | ?
CC12CC(=O)C3C(CCC4CC=CCC43C)C1CCC2=O (stereo unspecified) | 10µM | - | - | .
c1ccc(N2CCN(c3ncnc4c3nc3n4CCCCC3)CC2)cc1 | 14µM | . | - | -
Cc1c(C(c2ccc(Cl)cc2Cl)c2c(O)c3ccccc3oc2=O)c(=O)n(-c2ccccc2)n1C (stereo unspecified) | 10µM | - | - | -
CCCC(C)C1(CC)C(=O)NC(=Nc2ccc(F)cc2)NC1=O (stereo unspecified) | - | - | -[9.22 µM] | -
O=S(=O)(Nc1ccc(-c2nc3ccccc3o2)cc1)c1ccccc1 | 14.1µM | - | - | -
CC1CCC(C)(NS(=O)(=O)OCC(Cl)(Cl)Cl)CC1 (stereo unspecified) | 18µM | - | - | -
SMILES | TDP-43 yeast inh | aSyn rescue | Abeta yeast res | FUS yeast rescue
CC(C(=O)c1ccc(Cl)cc1Cl)n1cncn1 (stereo unspecified) | - | - | - | -
CC(C)(C)n1nnnc1C(c1cc2ccccc2o1)N1CCC2(CC1)C(=O)NCN2c1ccccc1 (stereo unspecified) | - | - | - | ?
COc1ccc(-c2ccc3c(c2)CN(C(=O)C(C)(C)C)Cc2cnnn2-3)cc1 | 17.8µM | - | - | -
C[N+](C)(C)CC1CCCc2ccccc2C1=O (stereo unspecified) | - | - | - | .
S=C1Nc2ccccc2Sc2ccccc21 | ? | - | - | -
CCn1nc(/C=C/c2ccccc2)nc2c(=O)n(C)c(=O)nc1-2 | 3.2µM | - | - | -
CC1(C)C(C(=O)N2CCN(c3ccc(Cl)cc3)CC2)C1(C)C | ? | - | - | -
O=C(c1ccco1)c1cn(Cc2ccc(Cl)cc2)c2ccccc12 | 12.6µM | - | ? | -
COc1ccc2nc(N3CCN(C(=O)CS(=O)(=O)c4ccc(C)cc4)CC3)sc2c1 | 13µM | . | - | -
CSc1ccc(C(c2c(O)c3ccccc3oc2=O)c2c(C)n(C)n(-c3ccccc3)c2=O)cc1 (stereo unspecified) | - | - | - | ?
CCn1nc(-c2cccs2)nc2c(=O)n(C)c(=O)nc1-2 | - | - | - | -
O=S(=O)(c1ccccc1C(F)(F)F)N1CCN(c2ncnc3sccc23)CC1 | 13µM | - | - | -
C#CCNc1ccncc1S(=O)(=O)NC(=O)NC(C)C | - | - | - | -
CCn1c(O)c(C=NCc2cccs2)c(=O)[nH]c1=O | - | - | - | -
O=C1NC(=O)N(Cc2ccccc2)C(=O)/C1=C/N1CCCc2ccccc21 | - | - | - | ?
CC(=O)C1CCC2C3C(N4CC4)CC4=CC(=O)CCC4(C)C3CCC12C (stereo unspecified) | - | - | - | .
